The results in this text go back to the OligoGym collection.
Further: reference of the scale not given here.

One test has as its target EFCAB6. Put plainly: pooled miR-30 sensor sort-seq; sequence = guide strand. The conditions noted are these: shRNA.
The sequence TTCTTAGACAAGTCTGACCATC displayed a sensor-assay potency score (higher = more potent) of -0.457. TTTCATAACAGTCTTAATGTTT had a sensor-assay potency score (higher = more potent) of -0.893. On to TTCACTTAACAGCTGATCCTTT, for which the sensor-assay potency score (higher = more potent) stood at 0.362. TAGTTTGTAACAGAAATCCTTA displayed a sensor-assay potency score (higher = more potent) of -0.465.

As to TAGTTCTGAATCCGCAACCTTC, the sensor-assay potency score (higher = more potent) is -0.922. Still for that read-out and setting: with TAAATGTTCACTTAACAGCTGA the figure was -0.275. On the same count and under the same terms, with TTGAATATACTCTACACGGTGA the figure was 0.203.

For the next test, the target named is EFCAB7. The description is as above. The conditions noted are these: shRNA.
TTCGGTAAAACACACAAGCTGT displayed a sensor-assay potency score (higher = more potent) of -0.242. TACAATAATATATCCATTCTTG returned a sensor-assay potency score (higher = more potent) of -0.277. Regarding TTCATCTCTATATACAAGTTGG, the sensor-assay potency score (higher = more potent) was -0.725.

TTCTCGATCATTAGCTTCCATT yielded a sensor-assay potency score (higher = more potent) of -1.27. With TTTACTGTCAACCTCTAGTTTT, the sensor-assay potency score (higher = more potent) is -1.12.

As for TTGATCTTTAGAAATAATGTTT, the sensor-assay potency score (higher = more potent) was -0.858.

TAATTTACAAAACTTGATGTAG displayed a sensor-assay potency score (higher = more potent) of -0.142. The same measure, in the same setting: to TTTGTATCAAAATTCTCTCTGC belongs 0.129; to TTGTTTTCAATAACTGACGTTA, -0.29; to TTCTCTATTTCGTAGTTCGGTA, -1.01. On the same count and under the same terms, to TATATTTTCATAGCCATCCATT belongs -0.796.

Consider TAGTCTTGAGACATTGCTCGTT, for which the sensor-assay potency score (higher = more potent) is 0.405.

The next test deals with EFNB2. The test is described as above. The conditions noted are these: shRNA.
TAAAAAACCAACATTGCTCTAT returned a sensor-assay potency score (higher = more potent) of 0.0453.

The sequence TTTATCAACCATATAAACTTTA showed a sensor-assay potency score (higher = more potent) of -0.264. Same read-out and setting: with TTGCACACCTTAACTAGCCCGA the figure was -0.379; with TTAATAGTGCATCTGTCTGCTT, -0.0531. Still for that read-out and setting: to ATAGGCTCTAAAACTATCGATT belongs -0.56; to TTTTCCTTCTTAATAGTGCATC, -0.818. In turn, TTGTTGTCGAACTTCTTCCATT returned a sensor-assay potency score (higher = more potent) of -1.15. For TATAATATTCATACTGGCCAAC, the sensor-assay potency score (higher = more potent) was -1.28.

TATAATGTAATAATCTTTGTTC gave a sensor-assay potency score (higher = more potent) of 0.426. Take TAGAGGATCATAATTTCTGTGA: the sensor-assay potency score (higher = more potent) is -0.365.

In the case of TTGATCCAGCAGAACTTGCATC, the sensor-assay potency score (higher = more potent) was -0.768. TATAGTACCAGTCCTTGTCCAG came in with a sensor-assay potency score (higher = more potent) of -0.415.

TTGGAAATCGCAGTTCTGCATA: the sensor-assay potency score (higher = more potent) was -1.17. Sequence TTTTCTTCCTGCACATCGCTAT had a sensor-assay potency score (higher = more potent) of 0.000564. The same measure, in the same setting: with TTGTCGAACTTCTTCCATTTGT the figure was -0.423; with TAGTGCATCTGTCTGCTTGGTC, 0.00867; with TTGCTCTATGTACACAATCTGG, -1.18.

For TTAGCATAGAACCAAAACGTAG, the sensor-assay potency score (higher = more potent) is -1.59.

Take AATTCTTGAAACTTGATGGTGA: the sensor-assay potency score (higher = more potent) stood at 0.644. The same measure, in the same setting: with TTTATACAAAACATCTTGCTTA the figure was 0.624. The sequence TTAGACTTTATAAAAAACCAAC gave a sensor-assay potency score (higher = more potent) of -1.36.
